About 83,000 compounds went through this panel and 20% of them were active in at least one assay; those are over-represented in the sample as a whole.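 Single-concentration screen, 48 h exposure, 96-well plates. Endpoint: percent growth. Below 10 = active.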 Activity calls are given as the source filed them.
Columns and labels:
Assay in all cases: NCI-60 one-dose screen, 48 h (100 = growth as untreated, 0 = no growth, -100 = all killed)
Conditions in all cases: 10 µM unless noted
RPMI-8226 leukemia = tested on: RPMI-8226 leukemia
OVCAR-8 ovarian = tested on: OVCAR-8 ovarian
SK-OV-3 ovarian = tested on: SK-OV-3 ovarian
IGROV1 ovarian = tested on: IGROV1 ovarian
OVCAR-3 ovarian = tested on: OVCAR-3 ovarian
HS 578T breast = tested on: HS 578T breast
NCI/ADR-RES ovarian = tested on: NCI/ADR-RES ovarian
T-47D breast = tested on: T-47D breast
BT-549 breast = tested on: BT-549 breast
MDA-MB-435 melanoma = tested on: MDA-MB-435 melanoma
SW-620 colon = tested on: SW-620 colon
MCF7 breast = tested on: MCF7 breast
HCT-116 colon = tested on: HCT-116 colon
HCC-2998 colon = tested on: HCC-2998 colon
KM12 colon = tested on: KM12 colon
OVCAR-5 ovarian = tested on: OVCAR-5 ovarian
OVCAR-4 ovarian = tested on: OVCAR-4 ovarian

Measured: growth

COc1ccc2c(c1)[nH]c(=O)c1c3cccnc3cn21
active: OVCAR-8 ovarian 8.08% | NCI/ADR-RES ovarian 0.176% | MDA-MB-435 melanoma -6.86%
inactive: RPMI-8226 leukemia 32% | SK-OV-3 ovarian 11.9% | IGROV1 ovarian 20.2% | OVCAR-3 ovarian 23.8% | HS 578T breast 49.6% | T-47D breast 60.2% | BT-549 breast 45.6% | SW-620 colon 20% | MCF7 breast 20.5% | HCT-116 colon 15.2% | HCC-2998 colon 21.5% | KM12 colon 14.5%

CC1OC(O[C@H]2/C=C/C=C/C=C/C=C/C=C/C=C/C=C/[C@H](C)[C@@H](O)[C@@H](C)[C@H](C)OC(=O)CC(O)CC(O)CCC(O)C(O)CC(O)C[C@]3(O)C[C@H](O)C(C(=O)O)C(C2)O3)C(O)[C@H](N)C1O (some centres undefined)
inactive: OVCAR-8 ovarian 23.8% | SK-OV-3 ovarian 38% | IGROV1 ovarian 16.6% | T-47D breast 54.3% | BT-549 breast 36.6% | MCF7 breast 28.8% | HCC-2998 colon 53.5% | KM12 colon 41.6%
active: OVCAR-5 ovarian -21% | HS 578T breast -18.7% | NCI/ADR-RES ovarian -29.9% | MDA-MB-435 melanoma -69.5% | SW-620 colon -24.9% | HCT-116 colon -38.1%

CC1(C)CC(=O)C2=C(C1)N(c1ccc(OC(F)(F)F)cc1)C(N)=C(C#N)C2c1ccc(Cl)cc1 (centres undefined)
inactive: OVCAR-8 ovarian 56.2% | OVCAR-5 ovarian 91% | OVCAR-4 ovarian 85% | SK-OV-3 ovarian 62.7% | IGROV1 ovarian 90.3% | OVCAR-3 ovarian 94.5% | HS 578T breast 65.5% | NCI/ADR-RES ovarian 87.6% | T-47D breast 79.1% | BT-549 breast 109% | MDA-MB-435 melanoma 93.1% | SW-620 colon 101% | MCF7 breast 86% | HCT-116 colon 68.4% | HCC-2998 colon 94.7% | KM12 colon 86.9%

O=C(CSc1nnc(-c2ccc(NC(=O)c3cccnc3)cc2)o1)N[C@@H](Cc1ccc(O)cc1)C(=O)O
inactive: OVCAR-8 ovarian 99.8% | OVCAR-5 ovarian 106% | OVCAR-4 ovarian 120% | SK-OV-3 ovarian 101% | IGROV1 ovarian 102% | OVCAR-3 ovarian 120% | HS 578T breast 96.9% | NCI/ADR-RES ovarian 104% | T-47D breast 86% | BT-549 breast 113% | MDA-MB-435 melanoma 108% | SW-620 colon 111% | MCF7 breast 105% | HCT-116 colon 99.6% | HCC-2998 colon 108% | KM12 colon 110%

Cn1cc2c(c1)-c1nc(Nc3ccccc3)ncc1CC2
inactive: OVCAR-8 ovarian 79.6% | OVCAR-5 ovarian 60% | OVCAR-4 ovarian 69.3% | SK-OV-3 ovarian 77.6% | IGROV1 ovarian 58.6% | OVCAR-3 ovarian 69.5% | HS 578T breast 78.4% | NCI/ADR-RES ovarian 71.6% | T-47D breast 40.7% | BT-549 breast 32.1% | MDA-MB-435 melanoma 70.3% | SW-620 colon 52.1% | MCF7 breast 25.2% | HCT-116 colon 35.4% | HCC-2998 colon 50.7% | KM12 colon 11.9%

O=c1c2cc(F)ccc2sc2c(NCCN3CCCCC3)nc3ccccc3c12
inactive: OVCAR-8 ovarian 57.6% | OVCAR-5 ovarian 69.3% | OVCAR-4 ovarian 50.7% | SK-OV-3 ovarian 78.8% | IGROV1 ovarian 27.3% | HS 578T breast 56% | NCI/ADR-RES ovarian 67.1% | T-47D breast 66.9% | BT-549 breast 75.1% | MDA-MB-435 melanoma 29.5% | SW-620 colon 29.1% | MCF7 breast 15.8% | HCT-116 colon 25.3% | HCC-2998 colon 13.9% | KM12 colon 29%

Cc1ccc(NS(=O)(=O)c2ccc3c(c2)C(=O)CC(c2ccc(C(=O)C(C)C)cc2)N3)cc1C (centres undefined)
inactive: OVCAR-8 ovarian 73.4% | OVCAR-5 ovarian 80.1% | OVCAR-4 ovarian 62.9% | SK-OV-3 ovarian 74.4% | IGROV1 ovarian 66.8% | OVCAR-3 ovarian 74.4% | HS 578T breast 73.2% | NCI/ADR-RES ovarian 56.3% | T-47D breast 39.8% | BT-549 breast 65.6% | MDA-MB-435 melanoma 58.3% | SW-620 colon 70.5% | MCF7 breast 37.4% | HCT-116 colon 54% | HCC-2998 colon 89.9% | KM12 colon 71.9%

O=c1c2cc(F)ccc2sc2c(Nc3cccnc3)nc3ccccc3c12
inactive: OVCAR-8 ovarian 89.1% | OVCAR-5 ovarian 57.8% | OVCAR-4 ovarian 105% | SK-OV-3 ovarian 93.9% | IGROV1 ovarian 73.7% | OVCAR-3 ovarian 108% | HS 578T breast 74% | NCI/ADR-RES ovarian 90.4% | T-47D breast 84.7% | BT-549 breast 98.7% | MDA-MB-435 melanoma 99.1% | SW-620 colon 85.6% | MCF7 breast 55.1% | HCT-116 colon 61.5% | HCC-2998 colon 94.1% | KM12 colon 89.2%

Source: PubChem BioAssay (NCI)
